# An excerpt weighted towards active compounds, which were near 2.4% of everything screened.
# CHT PAM = CHT positive allosteric modulators, primary screen, cell-based, membrane potential dye, choline EC20 | High affinity choline transporter 1 (Homo sapiens), Q9GZV3 | CHT-expressing cells; active compounds read high; LV-AA mutant CHT in HEK293 cells | B-score at 10 µM | actives 0.49% (n = 310,000) | AID 488977, 2010;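 active = initial fluorescence not abnormally high and integrated response B-score, plate-corrected, over 3 SD above library mean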
# CHT block = inhibitors of human choline transporter CHT. CHT-expressing cells, membrane potential dye, choline response; active compounds read low. B-score at 10 µM. actives 0.86% (n = 310,000). AID 488975, 2010;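 active = B-score over 3 SD under the library average, and starting fluorescence ratio not unusually high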;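 note: choline stimulus applied at its EC90 after an EC20 pre-addition; B-score computed on integrated fluorescence ratio after choline addition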
# TMEM16A act = TMEM16A chloride channel activators or potentiators, primary screen, cell-based, HTS; Anoctamin-1 (Mus musculus), Q8BHY3; B-score at 10 µM; HEK293 TMEM16A/YFP-H148Q/I152L, iodide quench fluorescence; active compounds read low; actives 0.3% (n = 340,000);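 active = fluorescence-ratio B-score plate-corrected deviation score at least 3 library SD below zero, with starting fluorescence score within 5 deviations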;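 note: channel opened by trigger with iodide after compound preincubation; score built on the fluorescence ratio of max minus min over baseline; more negative score means more quench and so TMEM16A activation or potentiation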
# Target sequence (Q8BHY3 whole entry, looked up): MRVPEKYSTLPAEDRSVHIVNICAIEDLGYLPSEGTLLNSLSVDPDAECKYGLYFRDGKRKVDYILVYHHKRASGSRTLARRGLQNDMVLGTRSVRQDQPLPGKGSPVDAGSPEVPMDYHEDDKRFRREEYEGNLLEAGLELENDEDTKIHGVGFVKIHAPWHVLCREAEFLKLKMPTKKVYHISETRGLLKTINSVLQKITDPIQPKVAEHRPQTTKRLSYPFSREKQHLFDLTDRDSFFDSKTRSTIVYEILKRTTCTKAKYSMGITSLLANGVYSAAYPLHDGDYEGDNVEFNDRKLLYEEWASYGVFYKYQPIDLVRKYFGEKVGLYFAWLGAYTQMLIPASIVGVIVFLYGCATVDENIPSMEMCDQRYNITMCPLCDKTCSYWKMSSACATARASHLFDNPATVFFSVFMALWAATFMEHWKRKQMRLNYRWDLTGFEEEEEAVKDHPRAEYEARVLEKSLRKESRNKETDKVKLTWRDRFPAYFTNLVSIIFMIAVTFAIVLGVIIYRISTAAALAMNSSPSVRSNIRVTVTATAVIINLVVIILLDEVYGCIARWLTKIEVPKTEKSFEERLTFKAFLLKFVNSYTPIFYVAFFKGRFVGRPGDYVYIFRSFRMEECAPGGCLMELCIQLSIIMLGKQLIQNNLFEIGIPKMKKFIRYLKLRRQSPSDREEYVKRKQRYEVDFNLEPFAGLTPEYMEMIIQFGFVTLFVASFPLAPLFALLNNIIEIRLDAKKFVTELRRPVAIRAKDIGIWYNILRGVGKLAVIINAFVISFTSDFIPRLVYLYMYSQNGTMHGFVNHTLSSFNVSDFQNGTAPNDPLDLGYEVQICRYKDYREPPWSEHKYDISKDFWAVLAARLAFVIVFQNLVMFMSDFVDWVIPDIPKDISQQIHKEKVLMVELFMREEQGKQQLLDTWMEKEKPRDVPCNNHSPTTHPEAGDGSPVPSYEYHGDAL
# TMEM16A inh = TMEM16A chloride channel inhibitors, primary screen, cell-based, HTS; Anoctamin-1 (Mus musculus), Q8BHY3; HEK293 TMEM16A/YFP iodide influx fluorescence, ionomycin; normalized B-score (activity score, 25-100; higher = stronger inhibition) at 10 µM; actives 1.2% (n = 310,000); AID 588511, 2011;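 active = ratio plate-corrected score three or more library SD toward inhibition, starting fluorescence score within five deviations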;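 note: score derived from kinetic fluorescence span divided by baseline fluorescence per well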
# Hits are given with their value; - = inactive; . = not tested or not shown.
SMILES,CHT PAM,CHT block,TMEM16A act,TMEM16A inh
O=C(NNC1=C(C(=O)C(F)(F)F)CCC1)c1ccccc1Cl,-,-,-19,-
O=S(=O)(Nc1nc2ccccc2nc1NCc1ccco1)c1ccccc1,-,-,-,-
COc1cccc(N2CCN(CC(=O)Nc3nnc(-c4ccccc4)s3)CC2)c1,-,-,-,25
O=C(C1CCN(S(=O)(=O)c2ccc(Cl)cc2)CC1)N1CCN(c2ccccn2)CC1,.,.,-,.
CCN(CC)c1ccc(CNc2nc3ccccc3n2CCN2CCCCC2)cc1,-,-,-,100
COc1cc(C(=O)Nc2scc(-c3ccc(Br)cc3)c2C(=O)O)cc(OC)c1OC,-,-,-,100
Cc1c(NC(=O)c2cccc(NC(=O)COc3ccccc3C#N)c2)c(=O)n(-c2ccccc2)n1C,.,.,-,.
Cc1c(C=NNC(=O)c2ccc(Br)cc2)c2ccccn2c1C(=O)c1ccncc1,.,.,-,.
O=C(COC(=O)c1ccco1)Nc1ccc(N2CCOCC2)cc1,.,.,-,.
O=C(NCC(=O)N(c1ccccc1)C(C(=O)NC1CCCC1)c1ccncc1)c1ccco1 (stereo not given),-,-,-16,-
N=c1c(C(=O)NC2CCCCC2)cc2c(=O)n3ccccc3nc2n1CCc1ccccc1,7.3,-,-,-
O=C1/C(=C\c2ccc(C(F)(F)F)cc2)CSc2sccc21,-,-,-,-
O=C(O)c1nn(Cc2nc3ccccc3o2)c(=O)c2ccccc12,-,-,-4.84,-
COc1cc(C(=O)NNC(=S)NC(=O)c2ccc(Cl)cc2)cc(OC)c1OC,-,-,-,-
Nc1ccc2c(c1)Oc1ccccc1C=C2,-,-,-5.3,-
O=C(Nc1ccc2c(c1)OCCO2)c1ccc(NC(=O)C2CCCO2)cc1 (stereo not given),-,-,-,-
CCC1CCCCN1C(=O)CSc1nc(N)cc(N)n1 (stereo not given),-,-,-,-
COc1ccc(NC(=S)NC(NC(=O)c2cccc3ccccc23)C(Cl)(Cl)Cl)c([N+](=O)[O-])c1 (stereo not given),-,-,-7.41,-
CCOc1ccc(CN2CCN(C3CCSCC3)CC2CCO)cc1 (stereo not given),-,-,-,-
N=c1c2c(-c3ccccc3)c(-c3ccccc3)n(Cc3ccco3)c2ncn1Cc1ccccc1,-,-,-,100
Oc1ccc(Cl)cc1Cc1cc(Cl)ccc1O,-,-,-,100
CC(C)(CCC(=S)N1CCOCC1)c1ccccc1,.,.,-,.
COc1ccccc1CNC(=O)CSCc1cnn(-c2ccccc2)c1-n1cccc1,-,-,-,-
Cc1cc(C)nc(NC(=O)c2cc([N+](=O)[O-])cc([N+](=O)[O-])c2)n1,7.2,-,-,-
Cc1ccc(S(=O)(=O)Oc2ccc(/C=C3\C(=N)N4N=C(S(C)(=O)=O)SC4=NC3=O)cc2)cc1,-,-6.39,-,-
SMILES,CHT PAM,CHT block,TMEM16A act,TMEM16A inh
C=CCN(c1ccc(C(=O)Nc2ccc(C)c(C)c2)cc1)S(C)(=O)=O,-,-,-,-
CCN1CCN(C(=S)NC(=O)c2cccc(Br)c2)CC1,.,.,-,.
COc1ccc(C2CC(C(F)(F)F)n3nc(CO)c(Cl)c3N2)cc1OC (stereo not given),-,-,-13.7,-
CCOc1ccc(S(=O)(=O)Nc2cnc3ccccc3c2)cc1,-,-,-,25
COc1ccc(CN2C(=O)[C@H]3Cc4c([nH]c5ccccc45)C(C)(C)N3C2=O)cc1,-,-,-,25
Cc1cc(C)nc(/N=C(\N)Nc2ccc(OCc3ccccc3)cc2)n1,-,-,-7.8,100
COc1ccc(CCNC(=O)COC(=O)C2CC2C)cc1OC (stereo not given),.,.,-42,.
COc1ccccc1N(CC(=O)NC(C)C)S(=O)(=O)c1cccs1,-,-,-,-
C[N+]1=C(/C=C/Nc2ccccc2Cl)C(C)(C)c2ccccc21,-,-,-,-
O=C(NCc1cccnc1)c1cn(CCc2ccccc2)nn1,-,-,-,25
CC(C)c1ccc(-c2csc3ncnc(N4CCN(C)CC4)c23)cc1,-,-11,-,-
CC(C)(C)c1ccc(-n2ncc3c2CCCC3NC(=O)c2cnccn2)cc1 (stereo not given),-,-,-,-
OCCNc1ncnc2c1c(-c1ccccc1)c(-c1ccccc1)n2Cc1ccco1,-,-,-,-
O=C1c2ccccc2C(=O)N1n1cccc1,-,-,-,-
C=CCn1c(SCC(=O)O)nc2sc(CC)cc2c1=O,-,-,-,-
Cc1nc2ccc(C(=O)OCC(=O)N(C)c3ccccc3)cc2nc1C,.,.,-,.
O=C(O)C(Cc1ccccc1)N1C(=O)/C(=C/c2cccc3ccccc23)SC1=S (stereo not given),-,-,.,100
Cc1cc(C)c(Cn2cnc3ccccc32)c(C)c1,-,-,-,-
CC1=C/C(=N\NC(=S)NCc2ccccc2)CC1,-,-,-,-
CCOC(=O)c1cccc(OCC(O)CNCCOc2ccccc2F)c1 (stereo not given),-,-,-,-
O=S(=O)(c1ccc(OC(F)(F)F)cc1)N1CCC(O)(c2cccc(C(F)(F)F)c2)CC1,-,-,-,25
Cc1ccc(/C=C/C(=O)c2ccccc2)cc1,-,-,-,-
Cc1cc2c(c(/C=C/C(=O)c3ccccc3)c1)OC1(C=C2)Oc2ccccc2C(=O)N1C (stereo not given),-,-,-,-
CCOC(=O)c1c(NC(=O)c2cc(C(C)C)on2)sc(C(C)=O)c1C,-,-,-12,-
O=C1/C(=C/c2ccc(O)cc2)SC(=S)N1CC1CCCO1 (stereo not given),-,-,-5.1,-
Cc1ccc(S(=O)(=O)N2[C@@H](c3cccc(Cl)c3)C(C(=O)O)=CC[C@H]2c2ccc(C(C)C)cc2)cc1,-,-,-,100
CCOC(=O)c1c(C)c(C(=O)Nc2ccccc2)c(C)n1CC,-,-,-,-
COc1ccc(S(=O)(=O)N2CCCCCC2)cc1C(=O)N(C)Cc1ccc(Cl)cc1Cl,-,-,-22,-
CCCC1CC(C)(/C(C)=N\NC(N)=S)OC1=O (stereo not given),-,-9.3,-,-

# Assay outcomes from PubChem.
